According to PubChem BioAssay (NCATS):
Records with an inconclusive call do not appear. The source made the active and inactive calls. Calls come from the whole dose curve; as a rule, active = well fitted cell-killing curve with a large enough effect; inconclusive = small, poorly fitted or top-dose-only effect; inactive = flat fitted curve, though single readings scatter.

Assay: Cellular viability qHTS for adrenocortical cancer (ACC) cell line SW-13 (AID 1963989); note: nearly all actives have a fitted effect of over 65% in size;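 for activity (max response): cells grown in serum-free medium with ITS supplement; % is set by controls: 0 for no effect and ±100 for the full control effect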
Details: SW-13 ACC cells viability, CellTiter-Glo, 48 h; activity (max response): hits give low values
Outline: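 Luminescent ATP read-out (CellTiter-Glo, 20 min at room temperature) measured metabolically competent SW-13 cells after 48 h compound treatment. Final concentrations spanned up to 46 uM; bortezomib served as positive control.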
Potency is the fitted concentration of half-maximal effect.

| Structure (SMILES) | activity (max response) | Potency |
| --- | --- | --- |
| Cc1cccc(Cc2cnc[nH]2)c1C | -10.7% (inactive) |  |
| OC(c1ccccc1)(c1ccccc1)C1CCNCC1 | 1.1% (inactive) |  |
| COC(=O)[C@@]12OC[C@]34[C@H]([C@@H](O)[C@@H]1O)[C@@]1(C)CC(=O)C(O)=C(C)[C@@H]1C[C@H]3OC(=O)[C@H](OC(=O)/C=C(\C)C(C)C)[C@@H]24 |  | 6.31 µM (active) |
| CC(Cc1ccccc1)NCCn1cnc2c1c(=O)n(C)c(=O)n2C (stereo unspecified) | -22.4% (inactive) |  |

Assay: Cellular viability qHTS for adrenocortical cancer (ACC) cell line NCI-H295R (AID 1963990); note: nearly all actives have a fitted effect of over 60% in size;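 for activity change, negative = viability loss: 0% = DMSO only wells and -100% = full killing with cytotoxic reference compound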
Details: CellTiter-Glo ATP luminescence, 48 h; series mostly up to 46.1 µM; activity change, negative = viability loss: at the top concentration
Outline: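 IC50 and maximal efficacy derive from four-parameter logistic modelling of titration curves, with reads scaled between DMSO-only wells (0%) and doxorubicin hydrochloride (100% inhibition). Compounds spanned up to 46 uM over 48 h.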

| Structure (SMILES) | activity change, negative = viability loss | Potency |
| --- | --- | --- |
| C=CC[C@]1(O)CC[C@H]2[C@@H]3CCC4=CC(=O)CCC4=C3C=C[C@@]21C | -22% (inactive) |  |
| c1cc2ccc3cccc4ccc(c1)c2c34 | -19.9% [at 92.7 µM] (inactive) |  |
| CNCC(=O)c1ccc(O)c(O)c1 | -8.27% (inactive) |  |
| C[C@@H]1CC2=CC(=O)CC[C@@H]2[C@H]2CC[C@@]3(C)[C@@H](CC[C@]3(C)O)[C@@H]21 | -28.5% (inactive) |  |
| CCOC(=O)C1(c2ccccc2)CCN(CCc2ccc(N)cc2)CC1 | 0.524% (inactive) |  |
| CC(=O)[C@H]1CC[C@H]2[C@@H]3CC[C@H]4C[C@H](O)CC[C@]4(C)[C@H]3C(=O)C[C@]12C | 7.11% (inactive) |  |
| CCCCC/C=C\C/C=C\C/C=C\C/C=C\CCCC(=O)NCC(=O)O | -15.7% (inactive) |  |
| O=C1NCN(c2ccccc2)C12CCN(CCCOc1ccc(F)cc1)CC2 | -22.6% (inactive) |  |
| CCCN(CCC)C(=O)Cc1c(-c2ccc(Cl)cc2)nc2ccc(Cl)cn12 | 0.0125% (inactive) |  |
| C[C@H](CN1CCOCC1)C(C(=O)N1CCCC1)(c1ccccc1)c1ccccc1 | -14.5% [at 92.7 µM] (inactive) |  |
| C=C[C@H]1CN2CCC1C[C@@H]2[C@@H](O)c1ccnc2ccccc12 (stereo partly specified) | -9.03% (inactive) |  |
| COC(=O)[C@]12CCC(C)(C)C[C@H]1[C@H]1C(=O)C=C3[C@@]4(C)C=C(C#N)C(=O)C(C)(C)[C@@H]4CC[C@@]3(C)[C@]1(C)CC2 |  | 3.98 µM (active) |
